Reference: publication PMC7862700, “An all-to-all approach to the identification of sequence-specific readers for epigenetic DNA modifications on cytosine”

Key:
Test in all cases: DAPPL (digital affinity profiling via proximity ligation, sequencing); 10 mM Tris-HCl pH 7.5, 50 mM NaCl, 1 mM DTT, 4% glycerol, room temperature, 30 min; GST-TFs on glutathione beads, 16-mer random dsDNA library, 0.1% formaldehyde crosslink after washing; high values mean tight binding
Details in all cases: protein: recombinant; tags: N-terminal GST; dsDNA, one strand shown
[1] = target: T1, ERF (Homo sapiens, UniProt P50548 1-548)
T1 sequence: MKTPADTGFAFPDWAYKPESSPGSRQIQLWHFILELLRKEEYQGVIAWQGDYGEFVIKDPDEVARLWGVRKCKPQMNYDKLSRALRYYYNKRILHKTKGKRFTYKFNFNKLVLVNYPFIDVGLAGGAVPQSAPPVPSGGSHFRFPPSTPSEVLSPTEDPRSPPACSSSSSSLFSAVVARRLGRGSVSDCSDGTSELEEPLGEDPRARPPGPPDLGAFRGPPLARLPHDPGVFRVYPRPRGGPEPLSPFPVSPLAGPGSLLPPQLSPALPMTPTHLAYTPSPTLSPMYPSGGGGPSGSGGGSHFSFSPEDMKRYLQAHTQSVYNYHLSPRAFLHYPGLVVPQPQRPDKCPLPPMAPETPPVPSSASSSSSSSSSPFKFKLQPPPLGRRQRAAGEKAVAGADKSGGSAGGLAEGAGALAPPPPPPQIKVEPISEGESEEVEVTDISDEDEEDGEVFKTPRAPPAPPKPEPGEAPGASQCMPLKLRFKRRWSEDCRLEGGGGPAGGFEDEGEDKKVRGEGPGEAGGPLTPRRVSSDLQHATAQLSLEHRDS
Summary of the method: (§1)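 Pools of DNA-barcoded human transcription factors, expressed in yeast as GST fusions on glutathione beads and combined with a tag-only sample, were incubated with 200 nmole of a 16-mer random double-stranded DNA library. Incubation took 30 min at room temperature in Tris/NaCl/DTT/glycerol buffer and was followed by washing, 0.1% formaldehyde crosslinking, proximity ligation (BsaI/T4 ligase, 1 h, 37 °C), PCR amplification and sequencing on an Illumina NextSeq500. Binding signal is the ratio of a hexamer's read frequency for a factor to its frequency for the tag-only sample.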

[2] = target: T2, ETV3L (Homo sapiens, UniProt Q6ZN32 1-361)
T2 sequence: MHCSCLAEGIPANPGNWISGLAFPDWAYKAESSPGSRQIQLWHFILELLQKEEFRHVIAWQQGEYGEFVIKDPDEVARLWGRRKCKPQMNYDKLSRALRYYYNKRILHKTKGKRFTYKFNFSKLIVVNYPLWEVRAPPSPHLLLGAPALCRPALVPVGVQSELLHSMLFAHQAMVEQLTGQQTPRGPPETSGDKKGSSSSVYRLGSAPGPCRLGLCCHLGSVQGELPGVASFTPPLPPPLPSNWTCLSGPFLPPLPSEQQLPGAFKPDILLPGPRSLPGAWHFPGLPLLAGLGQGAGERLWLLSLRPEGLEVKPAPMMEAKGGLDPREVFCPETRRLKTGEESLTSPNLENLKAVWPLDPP
Summary of the method: as §1

[3] = target: T3, ETS2 (Homo sapiens, UniProt P15036 1-469)
T3 sequence: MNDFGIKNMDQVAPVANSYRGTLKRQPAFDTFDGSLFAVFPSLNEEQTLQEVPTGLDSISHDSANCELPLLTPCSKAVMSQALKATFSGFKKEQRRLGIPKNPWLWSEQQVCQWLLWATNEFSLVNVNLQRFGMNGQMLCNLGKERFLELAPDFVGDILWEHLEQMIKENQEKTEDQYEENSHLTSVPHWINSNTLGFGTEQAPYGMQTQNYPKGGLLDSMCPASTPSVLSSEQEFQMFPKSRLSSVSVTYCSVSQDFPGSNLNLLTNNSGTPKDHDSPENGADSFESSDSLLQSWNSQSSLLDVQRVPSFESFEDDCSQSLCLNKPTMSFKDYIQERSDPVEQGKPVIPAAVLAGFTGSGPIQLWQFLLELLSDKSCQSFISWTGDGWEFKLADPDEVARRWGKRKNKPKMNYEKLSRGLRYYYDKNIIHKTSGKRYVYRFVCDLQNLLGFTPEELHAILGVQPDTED
Summary of the method: as §1

[4] = target: T4, SPDEF (Homo sapiens, UniProt O95238 1-335)
T4 sequence: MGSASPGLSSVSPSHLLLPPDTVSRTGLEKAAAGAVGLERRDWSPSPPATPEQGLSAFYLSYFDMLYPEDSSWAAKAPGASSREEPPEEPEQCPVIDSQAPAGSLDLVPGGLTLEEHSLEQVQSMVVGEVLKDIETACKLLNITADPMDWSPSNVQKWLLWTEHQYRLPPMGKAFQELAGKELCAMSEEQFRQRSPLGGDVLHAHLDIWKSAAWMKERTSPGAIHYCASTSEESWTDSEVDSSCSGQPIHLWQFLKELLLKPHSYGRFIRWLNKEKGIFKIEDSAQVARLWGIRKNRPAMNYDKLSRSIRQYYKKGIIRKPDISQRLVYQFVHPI
Summary of the method: as §1

[5] = target: T5, ETV7 (Homo sapiens, UniProt Q9Y603 1-341)
T5 sequence: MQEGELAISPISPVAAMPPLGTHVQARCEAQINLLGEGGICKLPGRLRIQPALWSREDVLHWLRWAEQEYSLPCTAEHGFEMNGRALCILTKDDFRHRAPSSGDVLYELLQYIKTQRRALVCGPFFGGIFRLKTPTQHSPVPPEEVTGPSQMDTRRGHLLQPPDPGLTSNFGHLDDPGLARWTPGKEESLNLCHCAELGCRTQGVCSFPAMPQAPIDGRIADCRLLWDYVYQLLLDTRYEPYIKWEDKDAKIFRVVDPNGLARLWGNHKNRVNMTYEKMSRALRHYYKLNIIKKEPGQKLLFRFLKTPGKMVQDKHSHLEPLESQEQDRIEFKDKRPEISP
Summary of the method: as §1

[6] = target: T6, ELF5 (Homo sapiens, UniProt Q9UKW6-2 1-255)
T6 sequence: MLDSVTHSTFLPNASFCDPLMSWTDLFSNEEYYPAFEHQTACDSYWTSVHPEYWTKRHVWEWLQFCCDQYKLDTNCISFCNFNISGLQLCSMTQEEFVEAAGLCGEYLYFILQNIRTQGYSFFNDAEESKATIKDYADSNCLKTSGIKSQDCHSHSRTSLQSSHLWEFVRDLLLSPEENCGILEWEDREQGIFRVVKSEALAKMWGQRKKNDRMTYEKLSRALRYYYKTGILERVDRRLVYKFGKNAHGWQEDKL
Summary of the method: as §1

[7] = target: T7, ETV3 (Homo sapiens, UniProt P41162-2 1-143)
T7 sequence: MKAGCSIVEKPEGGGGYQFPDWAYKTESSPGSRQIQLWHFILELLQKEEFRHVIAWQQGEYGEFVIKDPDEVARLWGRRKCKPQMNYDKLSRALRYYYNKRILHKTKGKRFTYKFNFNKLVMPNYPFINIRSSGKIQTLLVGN
Summary of the method: as §1

[8] = target: ETV6 (Homo sapiens, UniProt P41212 1-452)
Summary of the method: as §1

Chain of ETV6 (P41212 whole entry): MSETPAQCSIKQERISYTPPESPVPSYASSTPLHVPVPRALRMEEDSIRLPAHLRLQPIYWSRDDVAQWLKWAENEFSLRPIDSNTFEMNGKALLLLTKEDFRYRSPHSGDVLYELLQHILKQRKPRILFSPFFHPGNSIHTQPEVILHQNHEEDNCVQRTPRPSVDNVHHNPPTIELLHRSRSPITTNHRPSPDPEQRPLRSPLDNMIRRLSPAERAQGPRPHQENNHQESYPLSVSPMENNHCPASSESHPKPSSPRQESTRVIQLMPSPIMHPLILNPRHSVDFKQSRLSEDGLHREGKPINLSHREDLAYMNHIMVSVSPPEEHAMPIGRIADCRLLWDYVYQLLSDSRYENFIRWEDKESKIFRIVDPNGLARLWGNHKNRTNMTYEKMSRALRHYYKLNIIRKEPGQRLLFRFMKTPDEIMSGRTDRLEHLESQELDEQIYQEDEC

Sequence	binding signal [1]	binding signal [2]	binding signal [3]	binding signal [4]	binding signal [5]	binding signal [6]	binding signal [7]	binding signal [8]
GCTCCG	1.26 fold enrichment (6-mer frequency, TF over GST control)	1.33 fold enrichment (6-mer frequency, TF over GST control)	1.33 fold enrichment (6-mer frequency, TF over GST control)	1.34 fold enrichment (6-mer frequency, TF over GST control)	1.27 fold enrichment (6-mer frequency, TF over GST control)	1.25 fold enrichment (6-mer frequency, TF over GST control)	1.2 fold enrichment (6-mer frequency, TF over GST control)	1.19 fold enrichment (6-mer frequency, TF over GST control)
AATCTC	1.27 fold enrichment (6-mer frequency, TF over GST control)	1.15 fold enrichment (6-mer frequency, TF over GST control)	1.19 fold enrichment (6-mer frequency, TF over GST control)	1.14 fold enrichment (6-mer frequency, TF over GST control)	1.2 fold enrichment (6-mer frequency, TF over GST control)	1.29 fold enrichment (6-mer frequency, TF over GST control)	1.2 fold enrichment (6-mer frequency, TF over GST control)	1.26 fold enrichment (6-mer frequency, TF over GST control)
TTCACT	1.42 fold enrichment (6-mer frequency, TF over GST control)	1.4 fold enrichment (6-mer frequency, TF over GST control)	1.41 fold enrichment (6-mer frequency, TF over GST control)	1.32 fold enrichment (6-mer frequency, TF over GST control)	1.36 fold enrichment (6-mer frequency, TF over GST control)	1.32 fold enrichment (6-mer frequency, TF over GST control)	1.3 fold enrichment (6-mer frequency, TF over GST control)	1.23 fold enrichment (6-mer frequency, TF over GST control)
AACAAT	1.31 fold enrichment (6-mer frequency, TF over GST control)	1.26 fold enrichment (6-mer frequency, TF over GST control)	1.27 fold enrichment (6-mer frequency, TF over GST control)	1.2 fold enrichment (6-mer frequency, TF over GST control)	1.24 fold enrichment (6-mer frequency, TF over GST control)	1.36 fold enrichment (6-mer frequency, TF over GST control)	1.32 fold enrichment (6-mer frequency, TF over GST control)	1.31 fold enrichment (6-mer frequency, TF over GST control)
CTGCGC	1.34 fold enrichment (6-mer frequency, TF over GST control)	1.33 fold enrichment (6-mer frequency, TF over GST control)	1.46 fold enrichment (6-mer frequency, TF over GST control)	1.12 fold enrichment (6-mer frequency, TF over GST control)	1.23 fold enrichment (6-mer frequency, TF over GST control)	1.26 fold enrichment (6-mer frequency, TF over GST control)	1.32 fold enrichment (6-mer frequency, TF over GST control)	1.27 fold enrichment (6-mer frequency, TF over GST control)
AAAACC	1.22 fold enrichment (6-mer frequency, TF over GST control)	1.18 fold enrichment (6-mer frequency, TF over GST control)	1.11 fold enrichment (6-mer frequency, TF over GST control)	1.18 fold enrichment (6-mer frequency, TF over GST control)	1.25 fold enrichment (6-mer frequency, TF over GST control)	1.19 fold enrichment (6-mer frequency, TF over GST control)	1.08 fold enrichment (6-mer frequency, TF over GST control)	1.19 fold enrichment (6-mer frequency, TF over GST control)
TCACAC	1.26 fold enrichment (6-mer frequency, TF over GST control)	1.32 fold enrichment (6-mer frequency, TF over GST control)	1.33 fold enrichment (6-mer frequency, TF over GST control)	1.16 fold enrichment (6-mer frequency, TF over GST control)	1.27 fold enrichment (6-mer frequency, TF over GST control)	1.26 fold enrichment (6-mer frequency, TF over GST control)	1.27 fold enrichment (6-mer frequency, TF over GST control)	1.33 fold enrichment (6-mer frequency, TF over GST control)
AAACAT	1.45 fold enrichment (6-mer frequency, TF over GST control)	1.46 fold enrichment (6-mer frequency, TF over GST control)	1.48 fold enrichment (6-mer frequency, TF over GST control)	1.51 fold enrichment (6-mer frequency, TF over GST control)	1.44 fold enrichment (6-mer frequency, TF over GST control)	1.51 fold enrichment (6-mer frequency, TF over GST control)	1.48 fold enrichment (6-mer frequency, TF over GST control)	1.52 fold enrichment (6-mer frequency, TF over GST control)
